Screens as filed in PubChem BioAssay.
NPC1 prom act – activates the NPC1 promoter. Huh7 NPC1 promoter luciferase reporter, 24 h. Potency, µM (highest dose often 9.22 µM), actives largely listed as activators. 320,000 compounds, 2.4% hits. AID 485313; also: nearly all actives have a fitted effect of over 60% in size
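Readout is luciferase luminescence, reflecting NPC1 promoter activation in stably transfected Huh7 cells after 24 h compound exposure at 37 °C in reduced-serum medium with 10% FBS.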
ELG1 DNA repair – inhibitors of ELG1-dependent DNA repair in HEK293T cells; HEK293T ELG1-luciferase reporter, luminescence, 16 h; DNA damage induced by 5-fluorouridine; 330,000 compounds, 2.3% hits; Potency, µM (titrated, usually from 46.1 µM), actives largely listed as inhibitors; AID 504467; also: nearly all actives have a fitted effect of over 55% in size
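Step one: seed 2,000 cells per well. Step two: pin-transfer compound or DMSO alongside 5-fluorouridine. Step three: incubate 16 hr, 37 °C, 5% CO2. Step four: add ONE-Glo, wait 30 min, read luminescence.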
FLuc modulator – firefly luciferase modulation, counter-screen for miR-21 project; AID 588342; P08659; 360,000 compounds, 6.9% hits; purified FLuc, Km substrates, luminescence inhibition; Potency, µM (highest dose often 57.5 µM), most hits filed as inhibitors; also: nearly all actives have a fitted effect of over 55% in size
Target sequence (P08659 whole entry, looked up): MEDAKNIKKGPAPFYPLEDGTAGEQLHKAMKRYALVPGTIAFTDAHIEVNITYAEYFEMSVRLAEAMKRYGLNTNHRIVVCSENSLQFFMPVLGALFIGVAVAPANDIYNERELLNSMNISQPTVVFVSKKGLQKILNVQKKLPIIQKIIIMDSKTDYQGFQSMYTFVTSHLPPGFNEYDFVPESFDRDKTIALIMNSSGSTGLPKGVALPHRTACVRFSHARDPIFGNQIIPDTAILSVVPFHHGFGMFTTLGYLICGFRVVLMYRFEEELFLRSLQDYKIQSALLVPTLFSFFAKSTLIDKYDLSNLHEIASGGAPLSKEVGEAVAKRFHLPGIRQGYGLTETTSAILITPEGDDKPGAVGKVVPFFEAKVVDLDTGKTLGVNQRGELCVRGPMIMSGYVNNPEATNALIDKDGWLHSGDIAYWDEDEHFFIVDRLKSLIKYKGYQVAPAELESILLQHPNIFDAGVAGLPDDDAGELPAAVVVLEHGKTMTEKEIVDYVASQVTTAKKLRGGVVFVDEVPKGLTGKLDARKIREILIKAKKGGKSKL
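Biochemical qHTS of compounds, final roughly 60 µM downward over six points, against 10 nM purified firefly luciferase using Km concentrations of substrates (10 uM D-luciferin, 10 uM ATP) in Tris acetate pH 7.5 buffer; luminescence output.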
ELG1 genotoxic – genotoxicity induction in ELG1-luciferase HEK293T cells | HEK293T ELG1-luciferase reporter, luminescence, 16 h | Potency, µM (titrated, usually from 46 µM), actives largely listed as activators | 330,000 compounds, 1.3% hits; also: nearly all actives have a fitted effect of over 60% in size
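DMSO vehicle served as control against compound-treated ELG1-luciferase HEK293T cells; exposure lasted 16 hr at 37 °C and 5% CO2, followed by ONE-Glo luminescence detection after 30 min.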
Rab9 prom act – Rab9 promoter activation; Huh7 Rab9 promoter-luciferase reporter, luminescence, 24 h; Potency, µM (series often up to 9.22 µM), actives largely listed as activators; 320,000 compounds, 2.8% hits; AID 485297; also: nearly all actives have a fitted effect of over 60% in size
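Stable Rab9-luc Huh7, 1500 cells/well, 2 h settle; cmpd in DMSO, 24 h, 37 °C/5% CO2; luciferase reagent 10 min RT; luminescence.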
SMN2 splice enh – SMN2 splice variant enhancement; 210,000 compounds, 2.8% hits; HEK293 SMN2-luciferase splicing reporter, luminescence, 30-36 h; Potency, µM (series often up to 46.1 µM), most hits filed as activators; also: nearly all actives have a fitted effect of over 55% in size
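qHTS luciferase splicing reporter: luminescence rises when SMN2 exon 7 is included in transfected HEK293 cells. Compound exposure lasted 30-36 h at 37C, with 4.5 mM final sodium butyrate as control, followed by a ONE-Glo read.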
Numbers stand for hits; . = inactive; ? = inconclusive; / = no result shown; [ ] = another dose, or the depositor's remark. Shown are actives, neighbours in structure and some others; about 9.2% of the full set was active somewhere. Calls follow the shape of the dose curve; as a rule, active = well fitted curve in the direction sought with a large enough effect; inconclusive = small, poorly fitted or top-dose-only effect, or another doubt; inactive = no such curve, though single readings can be large; an effect the other way counts as inactive or inconclusive.

SMILES | NPC1 prom act | ELG1 DNA repair | FLuc modulator | ELG1 genotoxic | Rab9 prom act | SMN2 splice enh
CN(C)c1ccc(C=C2C(=O)OC(C)(C)OC2=O)cc1 | . | . | 19µM | . | . | .
CCN(CC(=O)Nc1ccc(NC(C)=O)cc1)C(=O)c1ccc2c(c1)OCCO2 | . | . | . | . | . | /
COc1ccc(/C=N/n2c(N)nc(-c3ccccc3)c2-c2ccccc2)cc1 | . | . | ? | . | . | .
CCOC(=O)C1(Cc2ccccc2)CCCN(C(=O)c2cnn(CC)c2)C1 (stereo not given) | ? | ? | 15.1µM | ? | 3.98µM | /
CC(=O)Oc1ccc(N(C(C)=O)S(=O)(=O)c2ccc(C)cc2C)c2ccccc12 | . | ? | . | . | . | /
CCc1ccc(NC(=O)c2ccc(F)c(S(=O)(=O)NCCc3ccc(OC)c(OC)c3)c2)cc1 | / | / | . | / | / | /
O=C(OCC(=O)N1CCc2ccccc21)c1n[nH]c(=O)c2ccccc12 | . | . | ? | . | . | /
COCCN(Cc1ccco1)C(=O)c1cc2c(Cl)nc3ccc(C)cc3c2s1 | / | / | . | / | / | .
COCc1nn2cc(-c3ccc(C)cc3)nc2s1 | / | / | 1.3µM | / | / | 2.5µM
Cc1ccc(OC(=O)c2cccc(S(=O)(=O)N3CCCC3)c2)c(-n2nc3ccccc3n2)c1 | 3.5µM | ? | ? | ? | 4µM | 11µM
COc1ccccc1Nc1nc(C2(C)CCC(=O)O2)cs1 (stereo not given) | . | ? | 15.1µM | . | . | .
CCCc1cc(C(=O)Nc2ccc(C(C)=O)cc2)no1 | . | ? | ? | ? | . | .
COc1ccc(/C=N/NC(=O)c2cccc(Br)c2)cc1CN1CCOCC1 | . | . | . | . | . | /
Cc1ccc(CN(C(=O)CNC(=O)c2cccs2)C(C(=O)NCC2CCCO2)c2ccccc2)cc1 (stereo not given) | . | 9.2µM | . | . | . | ?
CNCCCOc1ccc2c(c1)CCC2 | . | ? | . | . | . | .
CC(=O)Oc1ccc(C)cc1-n1nc2ccccc2n1 | 2.8µM | ? | 21µM | ? | 4.5µM | ?
COc1ccccc1C(=O)Nc1cc2c(cc1N1CCCCC1)n(C)c(=O)n2C | / | / | . | / | / | .
Cc1ccc(N(C(=O)CCl)C(C(=O)NC2CCCCC2)c2cccnc2)cc1C (stereo not given) | . | 9.2µM | . | . | . | .[1.84 µM]
Cc1nc(C)c(C(=O)NCCC(c2ccccc2)c2ccccc2)o1 | . | 5.8µM | . | . | . | .
O=C(CSc1nnc(NC(=O)c2cccc(F)c2)s1)NCC1CCCO1 (stereo not given) | . | ? | 6µM | . | . | /
CC(=O)Cc1nsc(Nc2ccc3c(c2)OCCO3)n1 | 3.5µM | ? | 24µM | ? | 4µM | 13µM
S=C(Nc1ccccc1)N1CCN(C/C=C/c2ccccc2)CC1 | . | ? | . | . | . | /
COC(=O)c1sccc1NC(=O)CC1C(=O)NCCN1C(=O)Nc1ccccc1 (stereo not given) | . | ? | . | . | . | /
COc1cccc(CNC(=O)[C@H](CCSC)NC(=O)N2CCn3c2nc2ccccc23)c1 | . | 18µM | . | . | . | /
COc1ccc(-c2nc(SCC(=O)Nc3ccc4c(c3)OCO4)c(-c3ccc(F)cc3)[nH]2)cc1OC | / | / | . | / | / | .
SMILES | NPC1 prom act | ELG1 DNA repair | FLuc modulator | ELG1 genotoxic | Rab9 prom act | SMN2 splice enh
Cc1ccc(C)c(S(=O)(=O)Nc2ccccc2C(=O)Nc2cc(C)on2)c1 | . | 25.9µM | . | . | . | .
Cc1cccc(C(=O)Nc2nnc(-c3ccc(C(C)(C)C)cc3)s2)c1 | . | . | 11µM | . | . | .
CCC1(c2ccc(Cl)cc2)NC(=S)N(c2ccc(C)cc2)N1 (stereo not given) | . | ? | 16.9µM | ? | . | .
CC(=O)c1c(C)[nH]c(C(=O)Nc2ccccn2)c1C | 1.3µM | ? | 9.5µM | 10µM | 3.2µM | /
Cc1cc(NS(=O)(=O)c2ccc(NC(=O)/C=C/c3ccccc3)cc2)no1 | . | . | ? | . | . | /
O=C(NCc1cccc(Cl)c1)c1cnn2c1NC(c1ccco1)CC2C(F)(F)F (stereo not given) | . | ? | . | . | . | .
O=C(c1ccccc1)c1nnc(-c2ccncc2)o1 | . | . | 9.53µM | . | . | .
Cc1c(C(=O)Nc2ccccc2)sc2nc(-c3cc4cc(Cl)ccc4oc3=O)[nH]c(=O)c12 | / | / | . | / | / | /
Cc1cc(C(=O)OCc2nnc(-c3ccccc3)o2)c(C)n1-c1ccccc1 | . | ? | ? | . | . | .
CN(C)c1ccc(-n2cc3c(=O)n(C)c(=O)n(C)c3c2)cc1 | ? | ? | 16.9µM | ? | ? | .
CCCCNC(=O)CSc1nc2ccsc2c(=O)n1C1CCN(C(=O)OCC)CC1 | . | . | . | . | . | .
CC(=O)n1nc(-c2ccc(C)cc2)nc1NCc1ccco1 | 2.5µM | ? | . | ? | 3.5µM | ?
O=C(NCc1cccc(Cl)c1)c1ccc2c(c1)nc1n2CCOC1 | / | / | . | / | / | /
O=C(CNc1cccc(S(=O)(=O)N2CCCC2)c1)Nc1cccc(F)c1 | . | . | . | . | . | /
COc1cc(/C=N/Nc2nc(-c3ccc(S(=O)(=O)N(C)C)cc3)cs2)ccc1O | . | 12µM | 3.4µM | . | . | /
CCOC(=O)c1sc(NC(=O)c2cc3c(s2)CCC(C)C3)nc1C (stereo not given) | . | ? | 4.8µM | 10µM | . | .
COCCCN1C(=O)c2ccc(C(=O)Nc3ccc(OC)cc3)cc2C1=O | . | . | 8.49µM | . | . | .
NC(=O)c1ccccc1NC(=O)c1ccc2c(c1)OCO2 | 1µM | ? | 7.57µM | ? | 1.78µM | /
O=C(Nc1cccc(C(=O)Nc2cccc(Br)c2)c1)c1ccccc1 | . | . | ? | . | . | /
CN(c1ccc(O)cc1)c1nc(-c2ccccc2)cs1 | 2.2µM | ? | ? | ? | ? | ?
O=C1/C(=C/c2cccnc2)CCc2c1[nH]c1ccccc21 | . | . | 9.53µM | . | 3.16µM | /
Cc1cc(C(=O)COC(=O)c2ccc[nH]c2=O)c(C)n1-c1ccccc1 | 0.32µM | ? | 1.7µM | 0.82µM | 0.28µM | 2.5µM
CCn1c(SCC(=O)O)nnc1-c1cc2c(C)nn(-c3ccccc3)c2s1 | . | ? | 9.53µM | . | . | .
Clc1ccc(-c2nnc(CNC3CC3)o2)cc1 | . | ? | ? | . | . | .[1.84 µM]
Cc1nn(C)c(C)c1NC(=O)c1ccc(Br)o1 | . | . | . | . | . | /
O=C1CC(c2ccccc2)Oc2cc(O)cc(O)c21 (stereo not given) | . | ? | 16.9µM | ? | . | /
CC(=O)c1sc(NC(=O)c2ccc(C(C)(C)C)cc2)nc1C | 1.58µM | ? | 1.35µM | ? | 1.58µM | /
O=C(N/N=C/c1cccc([N+](=O)[O-])c1)c1cccc2cc[nH]c12 | . | . | . | . | . | .
Cc1ccc(S(=O)(=O)OC2CCN(C)CC2)cc1 | / | / | / | / | / | .[9.22 µM]
Nc1nc2ccccc2n1C(=O)c1ccc(F)cc1 | 0.501µM | ? | 1.35µM | 1.16µM | 0.282µM | /
